High-throughput results: PubChem, several laboratories
p47phox inh: p47phox/p22phox peptide binding inhibitors, primary screen, biochemical, uHTS, NADPH oxidase regulatory subunit | Neutrophil cytosol factor 1 (Homo sapiens), P14598 | fluorescence polarization, 2 h | inhibition, % at 24.7 µM | actives 0.53% (n = 220,000);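 also: 0% = p47phox with labelled peptide and 100% = labelled peptide alone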
Target sequence (P14598 whole entry, looked up): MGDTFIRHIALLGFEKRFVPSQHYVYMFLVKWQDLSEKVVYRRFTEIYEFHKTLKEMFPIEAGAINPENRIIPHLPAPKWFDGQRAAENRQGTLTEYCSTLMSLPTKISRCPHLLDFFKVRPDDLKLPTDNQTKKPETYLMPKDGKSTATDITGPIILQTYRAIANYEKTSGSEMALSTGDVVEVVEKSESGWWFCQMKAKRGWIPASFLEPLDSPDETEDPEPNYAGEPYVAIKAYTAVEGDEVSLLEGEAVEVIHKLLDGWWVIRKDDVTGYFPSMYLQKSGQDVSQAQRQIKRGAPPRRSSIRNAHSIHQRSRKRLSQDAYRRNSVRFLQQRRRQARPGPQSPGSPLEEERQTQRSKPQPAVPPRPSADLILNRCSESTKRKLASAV
Mcl1 Noxa PPI: Mcl-1/Noxa binding inhibitors, primary screen, biochemical, TR-FRET, 1536-well. Induced myeloid leukemia cell differentiation protein Mcl-1 (Homo sapiens), Q07820. TR-FRET Mcl-1/Noxa peptide binding, 2 h. inhibition, % at 21.7 µM. actives 1.5% (n = 220,000);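 active = compounds that cut the protein-peptide binding signal by more than 50% relative to plate controls in a single-dose test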;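 also: His-tagged Mcl-1 with rhodamine Noxa BH3 peptide and terbium anti-His antibody; 0% = Mcl-1 plus Noxa peptide wells and 100% = peptide-only wells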
14-3-3 Bad inh: inhibitors of 14-3-3 zeta/Bad binding, primary screen, biochemical, TR-FRET, bovine 14-3-3 zeta | actives 0.71% (n = 220,000) | inhibition, % at 21.7 µM | 14-3-3 protein zeta/delta (Bos taurus), P63103 | TR-FRET 14-3-3zeta/Dy647-pBad peptide displacement, 1 h;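 active = inhibition above about 70%, limit read from the data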;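 also: 0% = full 14-3-3 plus peptide FRET controls and 100% = background without 14-3-3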
Mcl1 Bid PPI: Mcl-1/Bid binding inhibitors, primary screen, biochemical, TR-FRET, 1536-well | Induced myeloid leukemia cell differentiation protein Mcl-1 (Homo sapiens), Q07820 | TR-FRET Mcl-1/Bid-Dy647 peptide binding | inhibition, % at 21.7 µM | actives 0.97% (n = 220,000);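 active = compounds that cut the binding signal by more than half at the single screening dose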;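 also: His-tagged Mcl-1 with europium anti-His antibody binding Bid BH3 peptide; 0% = Mcl-1 plus peptide wells and 100% = peptide-only wells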
eIF4E-4G inh: eIF4E–eIF4G protein interaction inhibitors, primary screen, biochemical, uHTS, TR-FRET, eIF4GI fragment. TR-FRET eIF4E-eIF4GI(517-606) binding, 2 h. inhibition, % at 21.7 µM. actives 0.37% (n = 220,000);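 also: 0% = full FRET control wells and 100% = background wells lacking eIF4GI fragment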
Bim-Mcl-1: inhibitors of Bim peptide binding to Mcl-1, primary screen, biochemical, bead-based flow cytometry, multiplex; Induced myeloid leukemia cell differentiation protein Mcl-1 (Homo sapiens), Q07820; Bim peptide-Mcl-1 binding; inhibition, % at 10 µM; actives 0.1% (n = 190,000); in the data active = inhibition above about 40%;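 also: 0% = no compound tracer wells and 100% = peptide blocker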
Numbers without * were called inactive; . = no result given; [ ] = remark or other dose. In the library only some 3.3% were active in any assay of this set; here they are far more common.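 The calls were made as follows, unless noted: active = inhibition above about 30% (limit read from the data); inactive = the rest.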

SMILES	p47phox inh	Mcl1 Noxa PPI	14-3-3 Bad inh	Mcl1 Bid PPI	eIF4E-4G inh	Bim-Mcl-1
COCCCNC(=O)/C(C#N)=C/c1ccc(OCC(=O)O)c(OC)c1	-2	100*	26	32	24	1
Cc1sc2ncn(CC(=O)NCc3ccco3)c(=O)c2c1-c1ccc(F)cc1	-20	6	0	-30	5	2
COc1ccccc1C(=O)Oc1cc(C)[nH]c(=O)c1[N+](=O)[O-]	3	18	-1	-12	1	1
O=S(=O)(c1ccccc1)N1CCN(Cc2ccccc2C(F)(F)F)CC1	-5	17	79*	83*	-6	0
Cc1cccc(N2CCN(S(=O)(=O)c3ccc4c(c3)n(C)c(=O)c(=O)n4C)CC2C)c1 (centres undefined)	-3	41	1	56*	-2	-4
COc1ccccc1N1CCN(c2nc3ccccn3c(=O)c2C=O)CC1	-3	-5	8	4	-2	0
COc1cc(/C(C)=N/NC(=O)Cc2c(C)[nH][nH]c2=O)ccc1O	-13	28	-9	-50	2	-5
COc1ccc(-c2cc3cc(OC)c(OC)cc3c(C)n2)cc1C	-8	10	1	5	-1	.
COc1cc(/C=N/n2cc(-c3ccccc3)[nH]c2=S)cc(OC)c1O	-26	41	1	-17	-1	.
N#Cc1c(Cl)c(Cl)c2nnc(-c3ccc(Br)cc3)n2c1Cl	-97	-40	95*[fluorescence artefact?]	14	36*[fluorescence artefact?]	7
COc1ccc(-c2nc(C#N)c(N3CCC(C(N)=O)CC3)o2)cc1	-15	19	30	32	-4	-1
CC(C)(C)c1ccc(CNc2ccc([N+](=O)[O-])cn2)cc1	-144	18	-8	3	-5	-4
COc1ccc(/C(C)=N/Nc2cccc(C(=O)O)c2)cc1OC	-2	15	-1	-14	1	0
COC(=O)c1ccc(COC(=O)c2ccc(CS(=O)(=O)c3ccc(C)cc3)cc2)cc1	-2	-1	8	81*	-7	0
COc1ccc(Cl)cc1C(Nc1cccnc1)c1ccc2cccnc2c1O (centres undefined)	5	46	28	97*	27	0
O=C(CN1c2cccc3cccc(c23)S1(=O)=O)Nc1ccc(S(=O)(=O)N2CCOCC2)cc1	-48	43	5	-64	23	-1
CCOc1cc(/C=N/N=C(N)N)ccc1OCc1ccc(Cl)cc1	77*	15	61	-17	10	5
CCN=C1S/C(=C\c2ccc(-c3cccc(C(=O)O)c3)o2)C(=O)N1CC	-14	35	-9	-22	3	4
C/C(=N\NC(=O)c1ccc(Cl)cc1)c1cccs1	38*	30	-2	30	-1	3
S=C(NCCc1ccccc1)Nc1c(Cl)cccc1Cl	-6	-11	-5	-45	1	.
O=C1c2cccnc2C(=O)N1Cc1ccccc1	-5	-42	0	7	-3	-3
CC(=O)c1ccc(NC(=S)NNC(=O)c2ccncc2)cc1	-13	17	-4	92*	6	-6
O=C(O)c1ccc(S(=O)(=O)Nc2ccc(O)c(Sc3nc4ccccc4s3)c2)cc1	-30	51*	12	-46	2	0
CC1CCCN(C(=O)CSc2nnc(-c3cccnc3)n2C2CCCCC2)C1 (centres undefined)	1	8	5	8	4	0
O=C(NCC1CCCO1)c1cc([N+](=O)[O-])ccc1Cl (centres undefined)	-15	9	-18	94*	5	-1
SMILES	p47phox inh	Mcl1 Noxa PPI	14-3-3 Bad inh	Mcl1 Bid PPI	eIF4E-4G inh	Bim-Mcl-1
COc1ccc(CCn2c(=S)[nH]c3cc(C(=O)NCc4ccco4)ccc3c2=O)cc1OC	20	8	77*	52*	12	-3
O=C(C1CCCN(CCCc2ccccc2)C1)N1CCCCC1 (centres undefined)	14	27	-1	13	5	-2
COC(=O)c1cc(=O)nc2sc3ccccc3n12	0	5	.	5	.	0
CC(C)CCN1CCN(C2CSCCSC2)CC1CCO (centres undefined)	42*	18	-6	-56	-4	-3
CC1=C(C(=O)OC(C)C)C(c2ccccc2Cl)CC(=O)N1 (centres undefined)	0	-7	80*	-4	4	-1
CC(=O)c1c(C)[nH]c(C(=O)OCc2nnc(-c3ccccc3)o2)c1C	2	-15	1	51*	-6	-2
CN(C)c1nc2ccccc2c(N)c1-c1ccccc1	-7	28	77*	39	-5	2
COc1ccc(Cc2nnc(NC(=O)Cc3cccs3)s2)cc1OC	-46	96*	63	76*	37*	0
COc1ccc(NC(C)C(=O)Nc2ccc(C(C)(C)C)cc2)cc1Cl (centres undefined)	-1	10	10	3	4	0
O=C1C(Cl)=C(N2CCC(C(=O)O)CC2)C(=O)c2ccccc21	14	52*	2	-14	9	.
Cc1ccc(NC(=O)CCC(=O)NNC(=O)NC2CCCCC2)c(C)c1	6	2	-5	1	-3	-1
Fc1ccccc1-c1nc(NCc2ccccc2)c2ccccc2n1	-5	-6	4	1	10	.
O=C(NC1(N2CCOCC2)CC1)c1ccc(Cl)cc1	-7	-17	-6	-10	5	.
Nc1cc(-c2ccc(Cl)cc2)nn1-c1ccccc1	-2	27	-8	-16	1	-5
Cc1c(Cl)sn(-c2ccc(Cl)cc2)c1=O	22	24	-35	-20	20	-2
Cc1cc(C)nc(NS(=O)(=O)c2ccc(CC(C)C)cc2)c1	1	9	0	-26	5	.
C=CCNCCCOc1ccc(Cl)cc1C(C)(C)C	-10	28	65	33	-2	2
Cc1onc(-c2ccccc2)c1C(=O)Nc1ccon1	36*	-6	11	-20	-2	0
COC/C=C/C1=CC2=CC(=O)C(C)(OC(=O)c3ccco3)C(=O)C2=CO1 (centres undefined)	-45	93*	8	-18	19	.
COc1ccc(CCNC(=O)COC(=O)Cc2cccc3ccccc23)cc1	3	83*	9	-5	1	-6
COC(=O)c1ccccc1NC(=O)COC(=O)c1ccco1	1	20	8	-12	0	0
